These results are taken from paper PMC9911399, “Two distinct binding modes provide the RNA-binding protein RbFox with extraordinary sequence specificity”.

Numbering of substitutions follows the chain as printed; changes in the protein carry UniProt numbers. The full ranking holds about 16,000 sequences; the median of “ka relative to ugcaugu” is about 0.0091, and the highest 2% start at about 0.032. Shown is part of a subset that was picked to be rich in the highest values.

The chains are these.
T1: RBFOX1 RRM (Homo sapiens, UniProt Q9NWB1 109-208)
T1 sequence: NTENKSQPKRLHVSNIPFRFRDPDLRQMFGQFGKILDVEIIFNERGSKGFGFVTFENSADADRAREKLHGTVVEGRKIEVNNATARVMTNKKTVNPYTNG

B1: CUGGACU (DNA:RNA)
RNA: GGGAGACCGGAAUUCAGAUUGUCCCUGGACUUUAAAUCCCGUCGUAGCCACCA
DNA 1: CAATCTGAATTCCGGTCTCCC
DNA 2: TGGTGGCTACGACGGGATT
B2: AUUAGUU (DNA:RNA)
RNA: B1 RNA with C25A, G27U, G28A, A29G, C30U
DNA 1: CAATCTGAATTCCGGTCTCCC
DNA 2: TGGTGGCTACGACGGGATT
B3: UACCGUC (DNA:RNA)
RNA: GGGAGACCGGAAUUCAGAUUGUCCUACCGUCUUAAAUCCCGUCGUAGCCACCA
DNA 1: CAATCTGAATTCCGGTCTCCC
DNA 2: TGGTGGCTACGACGGGATT
B4: ACUAUCA (DNA:RNA)
RNA: B1 RNA with C25A, U26C, G27U, G28A, A29U, U31A
DNA 1: CAATCTGAATTCCGGTCTCCC
DNA 2: TGGTGGCTACGACGGGATT
B5: UGGGUGG (DNA:RNA)
RNA: B1 RNA with C25U, U26G, A29U, C30G, U31G
DNA 1: CAATCTGAATTCCGGTCTCCC
DNA 2: TGGTGGCTACGACGGGATT
B6: GUCGUUC (DNA:RNA)
RNA: B3 RNA with U25G, A26U, C28G, G29U
DNA 1: CAATCTGAATTCCGGTCTCCC
DNA 2: TGGTGGCTACGACGGGATT
B7: UUGUCCC (DNA:RNA)
RNA: B1 RNA with C25U, G28U, A29C, U31C
DNA 1: CAATCTGAATTCCGGTCTCCC
DNA 2: TGGTGGCTACGACGGGATT
B8: CGUGUCC (DNA:RNA)
RNA: B1 RNA with U26G, G27U, A29U, U31C
DNA 1: CAATCTGAATTCCGGTCTCCC
DNA 2: TGGTGGCTACGACGGGATT
B9: UUGCGUG (DNA:RNA)
RNA: B3 RNA with A26U, C27G, C31G
DNA 1: CAATCTGAATTCCGGTCTCCC
DNA 2: TGGTGGCTACGACGGGATT
B10: GUGUGCG (DNA:RNA)
RNA: B1 RNA with C25G, G28U, A29G, U31G
DNA 1: CAATCTGAATTCCGGTCTCCC
DNA 2: TGGTGGCTACGACGGGATT
B11: UUGGGGG (DNA:RNA)
RNA: B1 RNA with C25U, A29G, C30G, U31G
DNA 1: CAATCTGAATTCCGGTCTCCC
DNA 2: TGGTGGCTACGACGGGATT
B12: CUUGUCC (DNA:RNA)
RNA: B1 RNA with G27U, A29U, U31C
DNA 1: CAATCTGAATTCCGGTCTCCC
DNA 2: TGGTGGCTACGACGGGATT
B13: GUGCGUG (DNA:RNA)
RNA: B3 RNA with U25G, A26U, C27G, C31G
DNA 1: CAATCTGAATTCCGGTCTCCC
DNA 2: TGGTGGCTACGACGGGATT
B14: UUGGGAA (DNA:RNA)
RNA: B1 RNA with C25U, A29G, C30A, U31A
DNA 1: CAATCTGAATTCCGGTCTCCC
DNA 2: TGGTGGCTACGACGGGATT
B15: CCGUGCG (DNA:RNA)
RNA: B1 RNA with U26C, G28U, A29G, U31G
DNA 1: CAATCTGAATTCCGGTCTCCC
DNA 2: TGGTGGCTACGACGGGATT
B16: UUGUGUG (DNA:RNA)
RNA: B3 RNA with A26U, C27G, C28U, C31G
DNA 1: CAATCTGAATTCCGGTCTCCC
DNA 2: TGGTGGCTACGACGGGATT
B17: UUGCGUC (DNA:RNA)
RNA: B3 RNA with A26U, C27G
DNA 1: CAATCTGAATTCCGGTCTCCC
DNA 2: TGGTGGCTACGACGGGATT
B18: UUGGGUG (DNA:RNA)
RNA: B1 RNA with C25U, A29G, C30U, U31G
DNA 1: CAATCTGAATTCCGGTCTCCC
DNA 2: TGGTGGCTACGACGGGATT
B19: UCUCAAU (DNA:RNA)
RNA: B1 RNA with C25U, U26C, G27U, G28C, C30A
DNA 1: CAATCTGAATTCCGGTCTCCC
DNA 2: TGGTGGCTACGACGGGATT
B20: CGUCACC (DNA:RNA)
RNA: B1 RNA with U26G, G27U, G28C, U31C
DNA 1: CAATCTGAATTCCGGTCTCCC
DNA 2: TGGTGGCTACGACGGGATT
B21: GACAUGU (DNA:RNA)
RNA: B3 RNA with U25G, C28A, G29U, U30G, C31U
DNA 1: CAATCTGAATTCCGGTCTCCC
DNA 2: TGGTGGCTACGACGGGATT
B22: GACACAU (DNA:RNA)
RNA: B3 RNA with U25G, C28A, G29C, U30A, C31U
DNA 1: CAATCTGAATTCCGGTCTCCC
DNA 2: TGGTGGCTACGACGGGATT
B23: GAACACU (DNA:RNA)
RNA: B1 RNA with C25G, U26A, G27A, G28C
DNA 1: CAATCTGAATTCCGGTCTCCC
DNA 2: TGGTGGCTACGACGGGATT
B24: AGUUCUC (DNA:RNA)
RNA: B3 RNA with U25A, A26G, C27U, C28U, G29C
DNA 1: CAATCTGAATTCCGGTCTCCC
DNA 2: TGGTGGCTACGACGGGATT
B25: CUCUCGG (DNA:RNA)
RNA: B1 RNA with G27C, G28U, A29C, C30G, U31G
DNA 1: CAATCTGAATTCCGGTCTCCC
DNA 2: TGGTGGCTACGACGGGATT
B26: GAGGGCA (DNA:RNA)
RNA: B1 RNA with C25G, U26A, A29G, U31A
DNA 1: CAATCTGAATTCCGGTCTCCC
DNA 2: TGGTGGCTACGACGGGATT
B27: UGCCCGG (DNA:RNA)
RNA: B3 RNA with A26G, G29C, U30G, C31G
DNA 1: CAATCTGAATTCCGGTCTCCC
DNA 2: TGGTGGCTACGACGGGATT
B28: UGUCUGC (DNA:RNA)
RNA: B3 RNA with A26G, C27U, G29U, U30G
DNA 1: CAATCTGAATTCCGGTCTCCC
DNA 2: TGGTGGCTACGACGGGATT
B29: UGCACCA (DNA:RNA)
RNA: B3 RNA with A26G, C28A, G29C, U30C, C31A
DNA 1: CAATCTGAATTCCGGTCTCCC
DNA 2: TGGTGGCTACGACGGGATT
B30: ACCACGG (DNA:RNA)
RNA: B3 RNA with U25A, A26C, C28A, G29C, U30G, C31G
DNA 1: CAATCTGAATTCCGGTCTCCC
DNA 2: TGGTGGCTACGACGGGATT
B31: UGCACAA (DNA:RNA)
RNA: B3 RNA with A26G, C28A, G29C, U30A, C31A
DNA 1: CAATCTGAATTCCGGTCTCCC
DNA 2: TGGTGGCTACGACGGGATT
B32: UGCACGG (DNA:RNA)
RNA: B3 RNA with A26G, C28A, G29C, U30G, C31G
DNA 1: CAATCTGAATTCCGGTCTCCC
DNA 2: TGGTGGCTACGACGGGATT
B33: UGCACGA (DNA:RNA)
RNA: B3 RNA with A26G, C28A, G29C, U30G, C31A
DNA 1: CAATCTGAATTCCGGTCTCCC
DNA 2: TGGTGGCTACGACGGGATT
B34: ACGCUGC (DNA:RNA)
RNA: B3 RNA with U25A, A26C, C27G, G29U, U30G
DNA 1: CAATCTGAATTCCGGTCTCCC
DNA 2: TGGTGGCTACGACGGGATT
B35: UGCACGC (DNA:RNA)
RNA: B3 RNA with A26G, C28A, G29C, U30G
DNA 1: CAATCTGAATTCCGGTCTCCC
DNA 2: TGGTGGCTACGACGGGATT

For the assay, the target named is T1, RBFOX1 RRM. Nature of the assay: EMSA; HiTS-Eq, 1 nM pool, 10 min; buffer printed only for the single-RNA assays: 10 mM Tris pH 7.5, 150 mM NaCl, 3.4 mM EDTA, 0.001% NP-40, 30 C. To be noted: tags: His6 N-terminal (pET28a); label: 5' 32P. In a few lines: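 A pool of RNA with 7 randomized nucleotides, 5′-radiolabelled and with DNA-annealed flanks, was equilibrated at 1 nM for 10 min in 50 µL with purified RbFox RRM, wild type or mutant, across increasing protein concentrations. Free RNA was separated by 8% native PAGE, excised, reverse-transcribed, barcoded by PCR and sequenced. Relative association constants were obtained from read-count changes of each RNA species versus the control reaction and normalised to the cognate motif.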
Background: A gel shift assay detects complexes by their altered migration in electrophoresis.
B1: the binding signal was 0.00842 KA relative to UGCAUGU.

As to B2, the binding signal is 0.00711 KA relative to UGCAUGU. The figure for B3 is 0.0072 KA relative to UGCAUGU. The figure for B4 is 0.00217 KA relative to UGCAUGU.

For the molecule B5, the binding signal is 0.0279 KA relative to UGCAUGU. The figure for B6 is 0.0139 KA relative to UGCAUGU; for B7 it is 0.0102 KA relative to UGCAUGU; for B8 it is 0.00858 KA relative to UGCAUGU. The figure for B9 is 0.0447 KA relative to UGCAUGU.

B10: the binding signal is 0.0191 KA relative to UGCAUGU. On to B11, for which the binding signal was 0.0118 KA relative to UGCAUGU. The figure for B12 is 0.0101 KA relative to UGCAUGU. With B13 the figure was 0.0481 KA relative to UGCAUGU. With B14 the figure was 0.0102 KA relative to UGCAUGU; with B15, 0.0124 KA relative to UGCAUGU; with B16, 0.0403 KA relative to UGCAUGU. B17: the binding signal was 0.0198 KA relative to UGCAUGU.

Take B18: the binding signal is 0.0408 KA relative to UGCAUGU. With B19 the figure was 0.0038 KA relative to UGCAUGU; with B20, 0.00293 KA relative to UGCAUGU. The figure for B21 is 0.0153 KA relative to UGCAUGU; for B22 it is 0.000474 KA relative to UGCAUGU. With B23 the figure was 0.00588 KA relative to UGCAUGU; with B24, 0.0138 KA relative to UGCAUGU; with B25, 0.0101 KA relative to UGCAUGU. Take B26: the binding signal was 0.0138 KA relative to UGCAUGU.

In the case of B27, the binding signal was 0.0184 KA relative to UGCAUGU. The figure for B28 is 0.0316 KA relative to UGCAUGU; for B29 it is 0.00925 KA relative to UGCAUGU. In the case of B30, the binding signal was 0.0054 KA relative to UGCAUGU. The figure for B31 is 0.00911 KA relative to UGCAUGU; for B32 it is 0.077 KA relative to UGCAUGU. The figure for B33 is 0.0767 KA relative to UGCAUGU; for B34 it is 0.0121 KA relative to UGCAUGU.

In the case of B35, the binding signal is 0.252 KA relative to UGCAUGU.
